# Source: PubChem BioAssay (EPA / NIEHS)
# Records with an inconclusive call do not appear. Activity calls are given as the source filed them. How the source made its calls: active means hit-call score of the fitted dose curve at least 0.9, where 1 is the maximum; inconclusive means response in the unintended direction; inactive means score below 0.9.
# What was measured:
# [1] = target: Neuropeptide Y receptor type 2 (Homo sapiens) (UniProt P49146); test: NVS_GPCR_hNPY2: NovaScreen (NVS) G Protein-Coupled Receptor Assay for human Neuropeptide Receptor Y2 (NPY2) (AID 2283277)
# In short: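 Radioligand binding on membranes extracted from SK-N-MC cells, cell-free, read 1 h after dosing by filter-based scintillation counting. Loss of signal vs DMSO. Primary screen in duplicate at 25 uM; actives followed up in concentration-response up to 50 uM.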
# [2] = target: human Neurotensin Receptor (NTS), NTSR1 (gene 4923) (UniProt P30989); test: NVS_GPCR_hNTS: NovaScreen (NVS) G Protein-Coupled Receptor Assay for human Neurotensin Receptor (NTS) (AID 2283279)
# In short: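 Radioligand displacement on human NTSR1 protein from CHO cells, cell-free, 1 h, filter-based scintillation counting. Primary screen at 25 uM in duplicate; hits rerun in concentration-response up to 50 uM.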
# [3] = target: rat Serotonin, 5-Hydroxytryptamine Receptor 1 (5HT1), Non-Selective Binding, Htr1a (gene 24473) (UniProt P19327); test: NVS_GPCR_r5HT1_NonSelective: NovaScreen (NVS) G Protein-Coupled Receptor Assay for rat Serotonin, 5-Hydroxytryptamine Receptor 1 (5HT1), Non-Selective Binding (AID 2283286)
# In short: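 Rat cortical membranes, radioligand displacement, 1 h incubation, read by filter scintillation. Primary screen in duplicate at 25 uM. Hits (e.g. ≥30% inhibition) went to concentration-response up to 50 uM, fitted as loss of binding versus DMSO.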
# [4] = target: guinea pig Bradykinin Receptor B2 (BK2), BDKRB2 (gene 100135486) (UniProt O70526); test: NVS_GPCR_gBK2: NovaScreen (NVS) G Protein-Coupled Receptor Assay for guinea pig Bradykinin Receptor B2 (BK2) (AID 2283292)
# In short: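 Radioligand displacement on guinea pig ileum membranes for 1 h, read by filter-based scintillation counting; loss of signal relative to DMSO. Compounds were screened in duplicate at 25 uM, and those passing the threshold were retested in concentration-response up to 50 uM.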
# [5] = target: mouse Cholecystokinin, CCK2 Receptor (CCKB), Cckbr (gene 12426) (UniProt P56481); test: NVS_GPCR_mCKKBCentral: NovaScreen (NVS) G Protein-Coupled Receptor Assay for mouse Cholecystokinin, CCK2 Receptor (CCKB) (AID 2283293)
# In short: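 Radioligand displacement binding on mouse forebrain membranes, 2 h exposure, filter-based scintillation counting. Primary screen in duplicate at 25 uM; actives (e.g. ≥30% inhibition) retested in concentration-response up to 50 uM; loss of binding signal relative to DMSO.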
# [6] = target: human Thromboxane A2 Receptor (TXA2), TBXA2R (gene 6915) (UniProt P21731); test: NVS_GPCR_hTXA2: NovaScreen (NVS) G Protein-Coupled Receptor Assay for human Thromboxane A2 Receptor (TXA2) (AID 2283282);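 further: actives reduce bound radioligand signal relative to DMSO baseline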
# In short: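 Biochem binding, human platelets, cell-free; competitive radioligand displacement; 1 h; filter radiodetection. 25 uM duplicate primary, conc. series secondary; DMSO neg. ctrl.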
# [7] = test system: 5-hydroxytryptamine receptor 2C (pig); test: NVS_GPCR_p5HT2C: NovaScreen (NVS) G Protein-Coupled Receptor Assay for pig Serotonin, 5-Hydroxytryptamine Receptor 2C (5HT2C) (AID 2283288)
# In short: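 Pig choroid plexus membranes; radioligand competitive binding, filter-based scintillation counting, read 1 h after dosing. Primary screen in duplicate at 25 uM; actives then run as concentration series; loss of signal versus DMSO baseline.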
# [8] = target: human Opioid Receptor Mu (Opiate Mu), OPRM1 (gene 4988) (UniProt P35372); test: NVS_GPCR_hOpiate_mu: NovaScreen (NVS) G Protein-Coupled Receptor Assay for human Opioid Receptor Mu (Opiate Mu) (AID 2283290);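 further: hits lower bound tracer signal versus DMSO meaning displacement of the ligand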
# In short: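 Cell-free radioligand binding to membranes from CHO cells expressing the receptor; bound tracer measured by filter-based scintillation counting 2.5 hours after dosing. Loss of signal versus DMSO baseline reflects displacement; primary screen at 25 uM in duplicate, actives followed up in concentration series.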
# [9] = target: guinea pig Serotonin, 5-Hydroxytryptamine Receptor 4 (5HT4), HTR4 (gene 100135548) (UniProt O70528); test: NVS_GPCR_g5HT4: NovaScreen (NVS) G Protein-Coupled Receptor Assay for guinea pig Serotonin, 5-Hydroxytryptamine Receptor 4 (5HT4) (AID 2283294)
# In short: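 Guinea pig striatal membranes; radioligand competitive displacement, filtration and scintillation counting after 1 h. Primary screen in duplicate at 25 uM; actives then tested in concentration series; loss of binding signal fitted relative to DMSO.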
# [10] = test system: rat Adrenergic, Alpha 1B Receptor (Adra1B), gene 24173; test: NVS_GPCR_rAdra1B: NovaScreen (NVS) G Protein-Coupled Receptor Assay for rat Adrenergic, Alpha 1B Receptor (Adra1B) (AID 2283297)
# In short: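 Rat liver membranes, radioligand displacement with filter-based scintillation detection, 1 h incubation. Primary screen in duplicate at 25 uM; actives retested in concentration series; activity relative to DMSO.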
# [11] = target: rat Adrenergic, Alpha 1, Non-selective Receptor (Adra1), Adra1a (gene 29412) (UniProt P43140); test: NVS_GPCR_rAdra1_NonSelective: NovaScreen (NVS) G Protein-Coupled Receptor Assay for rat Adrenergic, Alpha 1, Non-selective Receptor (Adra1) (AID 2283289)
# In short: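 Rat forebrain membranes; radioligand displacement read by filter-based scintillation counting 1 h after dosing. Primary screen in duplicate at 25 uM; hits (e.g. ≥30% inhibition) rerun as concentration–response to 50 uM max. Fitted versus DMSO.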
# [12] = target: mouse Cholecystokinin, CCK1 Receptor (CCKA), Cckar (gene 12425) (UniProt O08786); test: NVS_GPCR_mCCKAPeripheral: NovaScreen (NVS) G Protein-Coupled Receptor Assay for mouse Cholecystokinin, CCK1 Receptor (CCKA) (AID 2283285)
# In short: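 Radioligand competitive displacement on mouse pancreatic membranes, 2 h incubation; filter-based scintillation counting, loss of signal versus DMSO. Single-concentration screen at 25 uM in duplicate, actives retested in concentration-response up to 50 uM.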
# [13] = test system: rabbit Platelet Activating Factor Receptor (PAF), gene 100354046; test: NVS_GPCR_rabPAF: NovaScreen (NVS) G Protein-Coupled Receptor Assay for rabbit Platelet Activating Factor Receptor (PAF) (AID 2283287)
# In short: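 Rabbit platelet membrane preparation; radioligand displacement read by filter-based scintillation counting 1 h after dosing, loss of signal versus DMSO. Primary screen in duplicate at 25 uM, actives followed up in concentration series.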
# [14] = target: rat Serotonin, 5-Hydroxytryptamine Receptor (5HT), Non-Selective Binding, Htr1a (gene 24473) (UniProt P19327); test: NVS_GPCR_r5HT_NonSelective: NovaScreen (NVS) G Protein-Coupled Receptor Assay for rat Serotonin, 5-Hydroxytryptamine Receptor (5HT), Non-Selective Binding (AID 2283295)
# In short: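 Radioligand displacement on rat cortical membranes, 1 h incubation, filter-based scintillation counting. Primary duplicates at 25 uM, actives retested in concentration series; loss of signal fitted against DMSO as baseline.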
# [15] = target: human Vasopressin 1A Receptor (V1A), AVPR1A (gene 552) (UniProt P37288); test: NVS_GPCR_hV1A: NovaScreen (NVS) G Protein-Coupled Receptor Assay for human Vasopressin 1A Receptor (V1A) (AID 2283284)
# In short: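 Cell-free radioligand displacement on human platelet preparations, 1.5 h incubation, filter-based scintillation counting. Chemicals first tested in duplicate at 25 uM; actives then run in concentration-response up to 50 uM, loss of signal fitted against DMSO.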
# [16] = target: rat Adrenergic Receptor, Beta (Adrb), Non-selective Binding, Adrb1 (gene 24925) (UniProt P18090); test: NVS_GPCR_rAdrb_NonSelective: NovaScreen (NVS) G Protein-Coupled Receptor Assay for rat Adrenergic Receptor, Beta (Adrb), Non-selective Binding (AID 2283298)
# In short: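 Non-selective beta-adrenergic radioligand binding in rat cortical membranes, 1 h incubation, filter-based scintillation read-out. Primary screen 25 uM in duplicate; hits retested in concentration-response up to 50 uM, DMSO baseline.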
# [17] = target: rat Adrenergic, Alpha 1A Receptor (Adra1A), Adra1a (gene 29412) (UniProt P43140); test: NVS_GPCR_rAdra1A: NovaScreen (NVS) G Protein-Coupled Receptor Assay for rat Adrenergic, Alpha 1A Receptor (Adra1A) (AID 2283296)
# In short: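 Rat cortical membranes pretreated with chlorethyl clonidine; competitive radioligand displacement, 1 h. Filter-based scintillation counting. Primary screen in duplicate at 25 uM, actives followed in concentration series.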
# Chain of human Opioid Receptor Mu (Opiate Mu), OPRM1 (gene 4988) (P35372 whole entry, looked up): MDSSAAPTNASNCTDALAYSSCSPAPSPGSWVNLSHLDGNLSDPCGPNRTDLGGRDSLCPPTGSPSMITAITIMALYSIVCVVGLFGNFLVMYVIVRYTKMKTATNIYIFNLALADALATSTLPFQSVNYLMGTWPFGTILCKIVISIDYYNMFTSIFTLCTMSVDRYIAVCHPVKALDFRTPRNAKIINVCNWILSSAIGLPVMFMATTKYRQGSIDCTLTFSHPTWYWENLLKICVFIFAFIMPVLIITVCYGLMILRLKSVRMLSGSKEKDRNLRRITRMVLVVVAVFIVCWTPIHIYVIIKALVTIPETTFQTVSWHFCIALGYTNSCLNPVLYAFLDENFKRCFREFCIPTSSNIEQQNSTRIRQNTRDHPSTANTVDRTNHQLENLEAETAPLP
# Chain of human Thromboxane A2 Receptor (TXA2), TBXA2R (gene 6915) (P21731 whole entry, looked up): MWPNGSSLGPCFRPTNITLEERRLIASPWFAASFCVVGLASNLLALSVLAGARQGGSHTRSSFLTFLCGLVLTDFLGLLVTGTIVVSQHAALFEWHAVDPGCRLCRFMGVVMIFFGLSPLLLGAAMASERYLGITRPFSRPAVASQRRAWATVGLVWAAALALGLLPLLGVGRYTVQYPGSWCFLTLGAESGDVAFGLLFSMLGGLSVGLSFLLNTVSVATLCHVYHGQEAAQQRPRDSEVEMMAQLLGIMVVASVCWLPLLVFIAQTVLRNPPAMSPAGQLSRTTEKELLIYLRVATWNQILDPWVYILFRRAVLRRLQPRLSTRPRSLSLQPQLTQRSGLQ
# Chain of rat Serotonin, 5-Hydroxytryptamine Receptor (5HT), Non-Selective Binding, Htr1a (gene 24473) (P19327 whole entry, looked up): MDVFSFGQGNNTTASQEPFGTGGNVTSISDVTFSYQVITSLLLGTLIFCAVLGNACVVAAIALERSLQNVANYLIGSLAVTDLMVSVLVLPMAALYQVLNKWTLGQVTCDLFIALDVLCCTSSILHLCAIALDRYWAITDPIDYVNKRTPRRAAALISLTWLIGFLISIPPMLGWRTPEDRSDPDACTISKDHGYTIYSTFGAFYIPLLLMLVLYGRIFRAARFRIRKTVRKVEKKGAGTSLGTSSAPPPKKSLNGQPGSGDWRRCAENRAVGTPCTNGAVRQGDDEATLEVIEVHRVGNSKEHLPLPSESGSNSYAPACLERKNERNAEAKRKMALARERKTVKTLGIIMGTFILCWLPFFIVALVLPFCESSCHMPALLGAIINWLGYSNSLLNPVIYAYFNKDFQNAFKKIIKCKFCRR
# Chain of rat Serotonin, 5-Hydroxytryptamine Receptor 1 (5HT1), Non-Selective Binding, Htr1a (gene 24473) (P19327 whole entry, looked up): as above
# Chain of rat Adrenergic Receptor, Beta (Adrb), Non-selective Binding, Adrb1 (gene 24925) (P18090 whole entry, looked up): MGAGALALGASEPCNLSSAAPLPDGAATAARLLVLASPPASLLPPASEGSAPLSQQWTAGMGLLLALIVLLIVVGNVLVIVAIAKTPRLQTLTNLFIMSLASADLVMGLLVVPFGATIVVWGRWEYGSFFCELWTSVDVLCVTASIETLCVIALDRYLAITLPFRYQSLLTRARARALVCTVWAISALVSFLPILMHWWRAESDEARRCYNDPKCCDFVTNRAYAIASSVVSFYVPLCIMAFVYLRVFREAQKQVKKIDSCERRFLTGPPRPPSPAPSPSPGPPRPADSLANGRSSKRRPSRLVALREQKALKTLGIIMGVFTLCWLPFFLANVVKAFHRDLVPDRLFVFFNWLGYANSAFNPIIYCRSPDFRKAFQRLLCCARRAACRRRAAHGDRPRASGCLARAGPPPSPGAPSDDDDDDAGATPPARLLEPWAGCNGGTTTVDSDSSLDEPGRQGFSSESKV
# Chain of rat Adrenergic, Alpha 1, Non-selective Receptor (Adra1), Adra1a (gene 29412) (P43140 whole entry, looked up): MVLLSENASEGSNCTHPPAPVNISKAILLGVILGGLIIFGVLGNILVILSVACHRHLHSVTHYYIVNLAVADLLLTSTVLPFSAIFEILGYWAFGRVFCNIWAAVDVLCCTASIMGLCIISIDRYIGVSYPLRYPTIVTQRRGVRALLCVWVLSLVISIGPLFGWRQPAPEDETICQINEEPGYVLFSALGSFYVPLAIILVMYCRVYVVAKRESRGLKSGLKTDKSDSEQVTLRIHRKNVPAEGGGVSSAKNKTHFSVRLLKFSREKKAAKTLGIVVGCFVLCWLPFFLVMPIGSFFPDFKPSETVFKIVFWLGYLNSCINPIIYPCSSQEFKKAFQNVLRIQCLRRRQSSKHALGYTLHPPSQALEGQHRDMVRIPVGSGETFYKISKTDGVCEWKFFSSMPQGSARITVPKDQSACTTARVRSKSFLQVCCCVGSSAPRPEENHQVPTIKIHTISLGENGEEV
# Chain of guinea pig Serotonin, 5-Hydroxytryptamine Receptor 4 (5HT4), HTR4 (gene 100135548) (O70528 whole entry, looked up): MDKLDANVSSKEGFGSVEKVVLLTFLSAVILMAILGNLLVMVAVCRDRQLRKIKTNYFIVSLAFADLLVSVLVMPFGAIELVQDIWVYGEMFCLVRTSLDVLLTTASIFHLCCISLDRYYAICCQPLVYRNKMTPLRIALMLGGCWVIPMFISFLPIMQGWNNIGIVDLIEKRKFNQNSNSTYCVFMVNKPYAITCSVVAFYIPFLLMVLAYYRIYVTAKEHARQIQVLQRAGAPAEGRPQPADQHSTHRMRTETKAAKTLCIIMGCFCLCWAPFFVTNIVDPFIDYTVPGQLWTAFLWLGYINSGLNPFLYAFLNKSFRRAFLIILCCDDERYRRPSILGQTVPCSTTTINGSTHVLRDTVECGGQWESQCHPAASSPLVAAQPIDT
# Chain of mouse Cholecystokinin, CCK1 Receptor (CCKA), Cckar (gene 12425) (O08786 whole entry, looked up): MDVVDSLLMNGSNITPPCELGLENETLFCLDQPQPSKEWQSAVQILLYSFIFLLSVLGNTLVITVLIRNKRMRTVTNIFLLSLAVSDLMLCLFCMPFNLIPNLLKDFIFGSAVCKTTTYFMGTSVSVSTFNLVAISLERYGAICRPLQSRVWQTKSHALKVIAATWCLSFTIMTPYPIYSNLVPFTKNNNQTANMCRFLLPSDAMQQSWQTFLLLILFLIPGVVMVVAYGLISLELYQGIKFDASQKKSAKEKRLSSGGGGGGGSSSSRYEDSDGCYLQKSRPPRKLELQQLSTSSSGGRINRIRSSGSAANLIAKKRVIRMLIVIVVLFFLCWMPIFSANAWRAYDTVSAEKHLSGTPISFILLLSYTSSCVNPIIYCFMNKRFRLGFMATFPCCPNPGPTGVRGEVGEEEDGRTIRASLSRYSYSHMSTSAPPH
# Chain of human Vasopressin 1A Receptor (V1A), AVPR1A (gene 552) (P37288 whole entry, looked up): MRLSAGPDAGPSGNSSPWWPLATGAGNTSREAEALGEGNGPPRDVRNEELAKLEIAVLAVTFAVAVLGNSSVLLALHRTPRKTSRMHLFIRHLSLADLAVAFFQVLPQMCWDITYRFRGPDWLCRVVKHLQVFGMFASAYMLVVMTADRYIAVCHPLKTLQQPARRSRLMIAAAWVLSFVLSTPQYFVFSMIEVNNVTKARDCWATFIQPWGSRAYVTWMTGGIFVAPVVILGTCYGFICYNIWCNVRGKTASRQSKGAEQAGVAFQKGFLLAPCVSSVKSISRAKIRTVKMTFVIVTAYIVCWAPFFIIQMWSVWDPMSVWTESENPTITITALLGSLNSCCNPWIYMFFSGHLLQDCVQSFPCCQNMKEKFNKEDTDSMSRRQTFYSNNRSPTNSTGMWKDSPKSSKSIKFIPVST
# Chain of Neuropeptide Y receptor type 2 (Homo sapiens) (P49146 whole entry, looked up): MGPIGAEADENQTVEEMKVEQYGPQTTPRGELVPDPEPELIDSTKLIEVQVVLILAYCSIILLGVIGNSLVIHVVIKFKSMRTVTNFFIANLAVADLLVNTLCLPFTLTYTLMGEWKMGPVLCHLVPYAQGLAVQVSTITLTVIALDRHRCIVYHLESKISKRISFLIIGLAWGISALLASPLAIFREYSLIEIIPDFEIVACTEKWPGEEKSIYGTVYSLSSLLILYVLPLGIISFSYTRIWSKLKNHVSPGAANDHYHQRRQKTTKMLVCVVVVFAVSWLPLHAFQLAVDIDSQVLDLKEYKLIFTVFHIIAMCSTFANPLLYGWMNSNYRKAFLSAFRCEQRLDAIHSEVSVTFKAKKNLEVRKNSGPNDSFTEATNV
# Chain of mouse Cholecystokinin, CCK2 Receptor (CCKB), Cckbr (gene 12426) (P56481 whole entry, looked up): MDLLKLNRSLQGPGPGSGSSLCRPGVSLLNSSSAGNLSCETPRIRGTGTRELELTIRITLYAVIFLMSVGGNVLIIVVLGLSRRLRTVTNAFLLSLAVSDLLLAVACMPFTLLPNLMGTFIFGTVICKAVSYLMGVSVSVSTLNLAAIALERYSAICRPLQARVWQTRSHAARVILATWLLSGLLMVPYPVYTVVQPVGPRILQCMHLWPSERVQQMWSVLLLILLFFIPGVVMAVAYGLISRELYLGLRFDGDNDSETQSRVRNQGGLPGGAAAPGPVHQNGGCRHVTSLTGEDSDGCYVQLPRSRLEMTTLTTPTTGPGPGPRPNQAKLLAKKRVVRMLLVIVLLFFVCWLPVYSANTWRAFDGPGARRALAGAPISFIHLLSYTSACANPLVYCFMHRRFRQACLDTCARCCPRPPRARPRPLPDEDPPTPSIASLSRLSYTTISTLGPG
smiles,measurement,setting,value
CC(C)c1cccc(C(C)C)c1N1C(=O)c2ccc(O)cc2C1=O,outcome,[1],inactive
C=CCCCCCCCCC(=O)O,outcome,[1],inactive
Cc1ccc(C)c(O)c1,AC50,[2],9.84 µM (active)
On1ccccc1=S,AC50,[3],16.2 µM (active)
Cc1[nH]cnc1C[C@H]1CCc2c(C)c3ccccc3n2C1=O,outcome,[3],inactive
COCCOc1cc2cc(C(=O)NC3CCN(C(C)C)CC3)n(CC(=O)Nc3ccc(Cl)cn3)c2cn1,outcome,[4],inactive
CNS(=O)(=O)c1cc(C(=O)N2CCC(CCN3C4CCC3CC(n3c(C)nc5ccccc53)C4)(c3cccc(F)c3)CC2)c(Cl)cc1F (stereo unspecified),outcome,[5],inactive
CCc1cc(SCc2sc(-c3ccc(C(F)(F)F)cc3)nc2CN2CCN(c3ccc(OC)cc3)CC2)ccc1OCC(=O)O,AC50,[5],35.3 µM (active)
CCCCCCc1ccc(O)cc1O,AC50,[6],5.72 µM (active)
same,AC50,[7],16.7 µM (active)
same,outcome,[8],inactive
same,AC50,[9],36.6 µM (active)
Cn1cnc([N+](=O)[O-])c1Sc1ncnc2nc[nH]c12,outcome,[10],inactive
COC(=O)c1c(Cl)c(Cl)c(C(=O)OC)c(Cl)c1Cl,outcome,[7],inactive
CC[C@H]1CC[C@H](NCc2cc3c(cc2OC)[C@H]2C[C@H]2C(=O)N3C)[C@H](c2ccccc2)N1,AC50,[11],17.5 µM (active)
same,AC50,[8],5.7 µM (active)
same,AC50,[9],14.2 µM (active)
same,AC50,[10],17.2 µM (active)
O=C(OC[C@H]1O[C@@H](OC(=O)c2cc(O)c(O)c(OC(=O)c3cc(O)c(O)c(O)c3)c2)[C@H](OC(=O)c2cc(O)c(O)c(OC(=O)c3cc(O)c(O)c(O)c3)c2)[C@@H](OC(=O)c2cc(O)c(O)c(OC(=O)c3cc(O)c(O)c(O)c3)c2)[C@@H]1OC(=O)c1cc(O)c(O)c(OC(=O)c2cc(O)c(O)c(O)c2)c1)c1cc(O)c(O)c(OC(=O)c2cc(O)c(O)c(O)c2)c1,outcome,[6],inactive
same,AC50,[12],12 µM (active)
CCCCCCCCCCCCCCCO,outcome,[10],inactive
CC[C@H]1OC(=O)[C@H](C)[C@@H](O[C@H]2C[C@@](C)(OC)[C@@H](O)[C@H](C)O2)[C@H](C)[C@@H](O[C@@H]2O[C@H](C)C[C@H](N(C)C)[C@H]2O)[C@](C)(O)C[C@@H](C)C(=O)[C@H](C)[C@@H](O)[C@]1(C)O,outcome,[11],inactive
CC(C)=CCCC(C)CCO (stereo unspecified),outcome,[8],inactive
Nc1ccc(Nc2ccccc2)cc1,AC50,[11],32.3 µM (active)
same,AC50,[9],31.6 µM (active)
same,AC50,[10],40.6 µM (active)
Oc1ccc2c(c1)-c1ccccc1C2,AC50,[7],4.27 µM (active)
same,AC50,[9],6.87 µM (active)
CC(C)(O)c1coc(S(=O)(=O)NC(=O)Nc2c3c(cc4c2CCC4)CCC3)c1,AC50,[7],25 µM (active)
O=C(CCCCCCCCc1cccnc1)N1CCC(C=C(c2ccccc2)c2ccccc2)CC1,AC50,[8],24.7 µM (active)
COc1ccc(-n2nc(C(F)F)cc2-c2ccc(S(C)=O)cc2)cc1 (stereo unspecified),AC50,[13],11.5 µM (active)
CC1(C)C(=O)N(Br)C(=O)N1Br,AC50,[14],17.1 µM (active)
Cc1ccc(O)cc1,AC50,[15],22.1 µM (active)
same,outcome,[16],inactive
COc1ccc(/C=C/S(=O)(=O)NC(=O)c2ccc(C)cc2Cl)cc1,AC50,[12],22.7 µM (active)
Fc1ccccc1[C@@H](F)COC1CCC(Nc2ncnc3[nH]ncc23)CC1 (stereo partly specified),AC50,[7],7.93 µM (active)
COc1ccc2sc(C(=O)Nc3nnn[nH]3)c(OC(C)C)c2c1,AC50,[6],0.187 µM (active)
CCN(C(=O)c1cc(C)cc(OC[C@H](C)Nc2ccncc2)c1)C(C)C,AC50,[11],13.4 µM (active)
same,AC50,[9],3.35 µM (active)
same,AC50,[17],7.54 µM (active)
O=c1[nH]c2ccc(S(=O)CCN3CCC(Cc4ccc(F)cc4)CC3)cc2o1 (stereo unspecified),outcome,[3],inactive
same,AC50,[11],1.07 µM (active)
same,AC50,[14],5.88 µM (active)
same,AC50,[17],3.25 µM (active)
same,AC50,[10],3.46 µM (active)
same,outcome,[16],inactive
CCCN(C1CCN(C(=O)C2CCNCC2)CC1)[C@@H]1CCc2ccc(OC)cc2C1,AC50,[3],8.67 µM (active)
same,AC50,[11],16.1 µM (active)
same,AC50,[9],8.99 µM (active)
same,AC50,[14],25 µM (active)
same,AC50,[10],12.8 µM (active)
same,AC50,[16],18.3 µM (active)
Cn1c(=O)c2c(ncn2C)n(C)c1=O,outcome,[7],inactive
CC1=CC(=O)CC(C)(C)C1,AC50,[15],18.5 µM (active)
same,outcome,[16],inactive
Cc1ccc(N)cc1O,outcome,[13],inactive
